Shown are actives, neighbours in structure and some others; about 7.8% of the full set was active somewhere.
Lassa entry inh = qHTS for Inhibitors of binding or entry into cells for Lassa Virus; 300,000 tested, 1.2% active; Lassa virus pseudotype entry inhibition, cell reporter; Potency, µM (series often up to 37.9 µM), without a hit: at the top dose activity change, negative = inhibition, most hits filed as inhibitors; AID 540256, 2011; calls by dose curve; tested in HEK293 cells; note: potency is the fitted concentration of half-maximal effect; nearly all actives have a fitted effect of over 50% in size
Vaccinia mCherry = qHTS for Stage-Specific Inhibitors of Vaccinia Orthopoxvirus: mCherry Reporter Primary qHTS; Potency, µM (titrated, usually from 36.5 µM), for inactives: at the highest dose activity change, negative = inhibition, actives largely listed as inhibitors; AID 720579, 2013; 310,000 tested, 0.63% active; Vaccinia virus mCherry reporter infection, fluorescence; calls by dose curve; tested in A549 cells; note: potency is the fitted concentration of half-maximal effect; nearly all actives have a fitted effect of over 35% in size
HCMV antiviral = qHTS Assay for inhibitors of the human cytomegalovirus (HCMV); AID 1259415, 2018; activity change, negative = inhibition, % at 57.5 µM; HFF cells, HCMV-luciferase reporter, 72 h; hits give low values; 410,000 tested, 4.5% active; in the data active = activity change below about -60%; inconclusive = no clear call, values can overlap the other calls; inactive = above about -39%
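After 16 h attachment at 37C, HFF cells received test compound and HCMV-luciferase (1 PFU/cell); reporter luminescence read 72 h later, data normalized against buffer-only and known inhibitor Salinomycin.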
HCV inhibitor = qHTS Assay for Inhibitors of Hepatitis C Virus (HCV); Huh7.5.1 HCVcc-Cre infection, luciferase reporter, 44 h; Potency, µM (titrated, usually from 41.8 µM), for the others: top-dose activity change, negative = inhibition, actives largely listed as inhibitors; 340,000 tested, 3.4% active; AID 651820, 2012; active = well fitted inhibition curve with a large enough effect; inconclusive = small, poorly fitted or top-dose-only effect, or another doubt; inactive = no such curve, though single readings can be large or run the other way; note: potency is the fitted concentration of half-maximal effect
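Antiviral activity was scored by luciferase reporter output from cells infected with HCVcc-Cre (~0.5 moi) in presence of compound, 44 h infection period, cells seeded 1,000/well 4 h prior.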
Marburg entry inh = qHTS for inhibitors of binding or entry into cells for Marburg Virus; Marburg virus pseudotyped entry inhibition, cell reporter; Potency, µM (top dose mostly 37.8 µM), for the others: at the top dose activity change, negative = inhibition, most hits filed as inhibitors; 300,000 tested, 1.8% active; AID 540276, 2011; calls by dose curve; tested in HEK293 cells; note: potency is the fitted concentration of half-maximal effect
Vaccinia Venus = qHTS for Stage-Specific Inhibitors of Vaccinia Orthopoxvirus: Venus Reporter Primary qHTS | Vaccinia virus Venus reporter expression, fluorescence | Potency, µM (titrated, usually from 36.5 µM), without a hit: at the highest dose activity change, negative = inhibition, usual class: inhibitors | 330,000 tested, 0.46% active; calls by dose curve; tested in A549 cells; note: potency is the fitted concentration of half-maximal effect; nearly all actives have a fitted effect of over 30% in size
* marks the source's active call; other numbers are inactive results; i = inactive; ? = inconclusive; . = no result given; [ ] = remark or other dose. % is set by controls: 0 for no effect and ±100 for the full control effect.

SMILES	Lassa entry inh	Vaccinia mCherry	HCMV antiviral	HCV inhibitor	Marburg entry inh	Vaccinia Venus
Cc1ccc(CNC(=O)CSc2c3c(nc4ccc(Cl)cc24)CCCC3)o1	7.3µM*	-26%	26	?	?	-14%
CCN(CC(=O)NCc1ccc(Cl)cc1)C(=O)CCOc1ccccc1C	-25%	?	-18	?	-9%	-26%
COc1c(OC(C)=O)ccc(/C=C/c2ccc3cccc(OC)c3n2)c1[N+](=O)[O-]	-18%	?	34	?	?	?
N#CCCN(C(=O)CSc1ncccn1)c1ccc2c(c1)OCCO2	.	.	12	13%	.	.
CCCC1=Nc2cc(C(=O)NCCCN3CCOCC3)ccc2Sc2ccccc21	.	.	-22	?	.	.
Cn1c(=O)c2c(nc(Cl)n2CC(=O)NC2(C#N)CCCCC2)n(C)c1=O	25%	-8%	-101*	5%	20%	-2%
COc1ccc(S(=O)(=O)Nc2ccc3c(c2)OCO3)cc1OC	5%	.	36	4%	-17%	.
Cc1c(C(=O)Nc2cccc(S(=O)(=O)N3CCOCC3)c2)oc2ccc(Br)cc12	26%	i	48	?	?	-12%
C/C(=N\NC(N)=S)C12CC3CC(CC(C3)C1)C2	?	11µM*	-69*	?	?	8.9µM*
CCn1ccc(=N)cc1	-10%	.	19	-25%	4%[46.1 µM]	-19%
Cn1nc(-c2ccc(OCC(=O)Nc3ccc(Cl)cc3)cc2)c2ccccc2c1=O	0%[46.1 µM]	-24%[7.34 µM]	35	.	-4%[46.1 µM]	-9%[7.34 µM]
COCCOC1CCN(C(=O)c2cc(COc3ccc(-n4cncn4)cc3)on2)CC1	-17%	-13%	25	0%	2%	-1%
Cc1ccc(NC(=O)c2cccc(S(=O)(=O)N3CCN(C)CC3)c2)cc1F	-1%[46.1 µM]	i	-6	13µM*	?	-2%
Cc1cccc(C(=O)Nc2ccc(C(=O)OCc3cc(=O)n4nc(C5CC5)sc4n3)cc2)c1	3.2µM*	?	-10	.	.	?
O=C(NCc1cccnc1)O[C@H]1CC[C@@]23CCCN2C(=O)CCC[C@H]3[C@H]1Cc1ccccc1	.	.	-5	.	.	.
O=C(Nc1cccc(F)c1)c1ccc(CSc2ccccc2)o1	5.2µM*	-5%	-11	0%	7.3µM*	4%
CCOC(=O)CN1C(=O)N(c2ccc(C)c(C)c2)S(=O)(=O)c2ccccc21	-12%[46.1 µM]	2%	-6	.	.	-2%
CCn1c(=O)c2cc(C(=O)N(C)CC(OC)OC)sc2c2ccccc21	.	.	-20	11µM*	.	.
CCc1ccc(S(=O)(=O)c2cn(Cc3ccccc3F)c3cc(OC)c(OC)cc3c2=O)cc1	?	-13%	-8	.	-17%[46.1 µM]	-11%
CCc1ccc2oc(-c3ccc(OC)cc3)cc(=Nc3c(C)n(C)n(-c4ccccc4)c3=O)c2c1	.	.	?	10µM*	.	.
COc1ccc(C2C(C(=O)Nc3ccccn3)=C(C)Nc3ncnn32)c(OC)c1 (stereo not drawn)	.	-2%	-64*	7%	3%	-2%
O=C(CN1c2ccccc2Sc2ccccc21)NNC(=S)Nc1ccc(Cl)cc1	-7%	-28%	4	35µM*	1%	-23%
COc1ccc(CC(=O)Nc2sc3c(c2C(=O)Nc2cccc(Cl)c2)CCCCC3)cc1	-8%[46.1 µM]	-25%	-106*	.	.	?
COc1ccc(N2C(=O)CSC23C(=O)N(CC(=O)NCc2ccccc2)c2ccccc23)cc1 (stereo not drawn)	6%[46.1 µM]	-7%	20	.	.	-7%
O=C(COC(=O)Cc1ccccc1)Nc1ncc(Cl)cc1Cl	6%	.	?	1%	0%[46.1 µM]	-19%
SMILES	Lassa entry inh	Vaccinia mCherry	HCMV antiviral	HCV inhibitor	Marburg entry inh	Vaccinia Venus
O=C1NC(=S)N/C1=C/c1cccnc1	.	-29%	-63*	0%	.	-16%
CCOC(=O)c1cccc(NC(=O)C2Cc3ccccc3N2C(=O)c2ccccc2)c1 (stereo not drawn)	11%[46.1 µM]	-6%	12	.	.	-10%
CC[C@H](C)[C@H]1O[C@]2(C=C[C@@H]1C)C[C@@H]1C[C@@H](C/C=C(\C)[C@@H](O[C@H]3C[C@H](OC)[C@@H](O[C@H]4C[C@H](OC)[C@@H](O)[C@H](C)O4)[C@H](C)O3)[C@@H](C)/C=C/C=C3\CO[C@@H]4[C@H](O)C(C)=C[C@@H](C(=O)O1)[C@]34O)O2	.	-21%	.	.	.	-14%
Cc1ccc2nc(/N=C(\N)NC(=O)N3c4ccccc4Sc4ccccc43)nc(C)c2c1	-12%	i	-65*	?	-3%	-8%
CN(C)C(=O)COc1ccccc1C(=O)OCC(=O)N(CCC#N)c1ccccc1	.	-7%	.	.	.	-15%
Cc1ccccc1OCC(O)CNC1CCC(NCC(O)COc2ccccc2C)CC1 (stereo not drawn)	?	3.2µM*	-100*	?	1.1µM*	10µM*
COCCC(=O)Nc1ccc2c(c1)CN(C(=O)c1ccc(CSC)o1)CC2	-17%[46.1 µM]	6%	50	10µM*	-5%[46.1 µM]	-23%
COC(=O)[C@H](COC(C)(C)C)NC(=O)O[C@H]1C(=O)c2ccc(OC)cc2O[C@@H]1c1ccc2c(c1)OCO2	.	.	.	.	-14%[14.2 µM]	.
CN1CCC2(CC1)Nc1nc(SCc3ccc(Cl)cc3)nn1C1=C2CN(C)CC1	14µM*	.	-27	14µM*	?	-29%
CCC[C@H]1[C@@H](NC(=O)Nc2ccc(Cl)cc2)CC[C@@]23CCCN2C(=O)CCC[C@@H]13	.	.	-14	.	.	.
NC(=S)N/N=C/c1ccccc1OC(=O)/C=C/c1ccccc1	.	.	-110*	15%	.	.
Cc1ccc(NC(=O)Cn2c(=O)n(CC(=O)NCCc3ccccc3)c(=O)c3ccccc32)cc1C	-2%[46.1 µM]	?	-12	.	14%[46.1 µM]	?
COc1ccc(C(C(=O)NCc2ccccc2)N(C(=O)Cn2nnc3ccccc32)c2ccc(F)cc2)cc1 (stereo not drawn)	6%[46.1 µM]	-10%	?	.	-8%[46.1 µM]	-21%
O=C(NCc1cccc(Cl)c1)c1cccc(OC2CCN(C(=O)C3CC3)CC2)c1	?	?	-70*	?	?	-24%
C/C(=N/NS(=O)(=O)c1ccc(CC(C)C)cc1)c1ccncc1	.	.	-66*	?	.	.
CCCCC[C@@H](C)N1C[C@H](COCc2ccccc2)Oc2cc(N3CC[C@H](N(C)C)C3)ccc2S1(=O)=O	.	?	-101*	.	.	?
CC(=O)N1c2ccc(S(=O)(=O)N3CCC(C(=O)Nc4ccc(C)cn4)CC3)cc2CC1C (stereo not drawn)	.	.	-80*	11µM*	.	.
Cc1cccc(N2CCN(C(=O)c3cc4c(=O)n(C)c5ccccc5c4n3C)CC2)c1C	.	?	?	0%	.	-24%
COc1ccc(NC(=O)C2CCCN(c3ncnc4onc(C)c34)C2)cc1OC (stereo not drawn)	7%[46.1 µM]	i	-14	.	.	-6%
O=C(NCc1ccc2c(c1)OCO2)c1ccc(CS(=O)Cc2cccc(Cl)c2)o1 (stereo not drawn)	-29%[46.1 µM]	-4%	-5	-19%	-25%[46.1 µM]	-22%

Bioassay records from PubChem BioAssay.
